Screening results as filed in PubChem BioAssay.
SNCA expr inhib – reduces expression of the alpha-synuclein gene; HEK-293 SNCA-luciferase knock-in, luminescence, 24 h; Potency, µM (doses to about 57.2 µM), inactives show at the highest dose activity change, negative = inhibition, actives largely listed as inhibitors; hit rate 0.17% among 140,000; AID 1671194;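 also: potency is read from the fitted curve at half-maximal effect; plate controls were DMSO cells for no effect and cell-free wells for full effect; nearly all actives have a fitted effect of over 45% in size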
KDM5B inhibitor – inhibitors of human KDM5B histone demethylase. Q9UGL1. KDM5B demethylase, FDH-coupled NADH fluorescence (FDH is formaldehyde dehydrogenase). Potency, µM (series often up to 57.7 µM), actives largely listed as inhibitors. hit rate 2.6% among 220,000. AID 1347165; also: potency is read from the fitted curve at half-maximal effect; 0% is about no effect; nearly all actives have a fitted effect of over 70% in size
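Compound dilutions met 200 nM (final) KDM5BΔAP for 10 min at room temperature before substrate addition. The substrate mix held 12.5 µM H3K4me3 with cofactors 25 µM α-ketoglutarate and 50 µM Fe²⁺. NADH signal gain over 30 min defined activity.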
HEK293 viab – cell viability loss counter-screen. HEK-293-SNCA-luc viability, GF-AFC fluorescence, 24 h. Potency, µM (highest dose often 57.1 µM), without a hit: at the highest dose activity change, negative = cytotoxicity, most hits filed as cytotoxic. hit rate 0.12% among 150,000. AID 1671193;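 also: potency is read from the fitted curve at half-maximal effect; 0% = DMSO-treated cells and -100% = medium-only wells without cells; nearly all actives have a fitted effect of over 30% in size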
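HEK-293-SNCA-luc cells (1500/well) plated 24 h, then exposed 24 h to a dilution series; GF-AFC added 30 min at 37C, fluorescence 405/540 nm; normalised to medium-only and DMSO wells, Hill fit.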
IP6K1 inh – blocks human inositol hexakisphosphate kinase 1; hit rate 0.81% among 140,000; Q92551; IP6K1 kinase, ADP-Glo luminescence, 2 h; stronger effect = lower value; activity change, % (series mostly up to about 58 µM); in the data active = activity change below about -25%; also: % is scaled to controls: 0 for no effect and ±100 for the full control effect
Target sequence (Q92551 whole entry, looked up): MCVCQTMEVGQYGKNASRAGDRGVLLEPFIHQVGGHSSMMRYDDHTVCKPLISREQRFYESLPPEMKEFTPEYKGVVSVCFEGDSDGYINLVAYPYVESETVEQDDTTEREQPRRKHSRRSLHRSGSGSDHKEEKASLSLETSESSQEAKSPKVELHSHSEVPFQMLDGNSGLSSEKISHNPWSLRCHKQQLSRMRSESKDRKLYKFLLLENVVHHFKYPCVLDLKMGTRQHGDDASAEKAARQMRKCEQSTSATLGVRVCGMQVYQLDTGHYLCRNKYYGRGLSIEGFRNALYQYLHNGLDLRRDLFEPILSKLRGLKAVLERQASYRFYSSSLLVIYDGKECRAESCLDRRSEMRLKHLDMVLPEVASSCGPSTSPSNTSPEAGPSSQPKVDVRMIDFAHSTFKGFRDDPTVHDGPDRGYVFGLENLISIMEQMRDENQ
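ADP-Glo luminescence measures ADP made by human IP6K1 during a 2 h RT reaction with ATP/IP6 (mix at 1.3 mM/130 uM); top library doses 57.5 and 19.1 uM final.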
Active calls of the source: *; [ ] = another dose, or the depositor's remark. This is a sample that favours compounds with a hit; in the whole collection about 2.9% have one here. Unless noted, calls follow the shape of the dose curve; as a rule, active = well fitted curve in the direction sought with a large enough effect; inconclusive = small, poorly fitted or top-dose-only effect, or another doubt; inactive = no such curve, though single readings can be large; an effect the other way counts as inactive or inconclusive.

What do the screens show for `COc1ccc(Cl)cc1-c1ccc2c(c1)C(=O)N1CCN(C(=O)C3CCCCC3)C[C@@H]1C(=O)N2`?
SNCA expr inhib: -23.3%; KDM5B inhibitor: 10µM*; HEK293 viab: -2.5%; IP6K1 inh: -5.6

How did CCN(CC)CC(=O)NC(=O)Nc1ccccc1 do in these assays?
KDM5B inhibitor: inactive

How did COc1cc(F)ccc1-c1nc(N2CCOCC2)cc2c1CN(CC(F)(F)F)C2=O do in these assays?
SNCA expr inhib: -22.9%[87.6 µM]; KDM5B inhibitor: 31.6µM*; HEK293 viab: 9.4%[87.6 µM]; IP6K1 inh: 7.8

How did Cc1cc2cc(C(=O)N3CCN(c4ncccc4C#N)CC3)ccc2o1 do in these assays?
SNCA expr inhib: 15.9%; KDM5B inhibitor: 28.2µM*; HEK293 viab: -28.4%; IP6K1 inh: 10.3

What do the screens show for `CN(C)C(=O)N1CCC2(CC1)CN(C(=O)c1ccnc(N)c1)Cc1ccccc1O2`?
SNCA expr inhib: -12.0%; KDM5B inhibitor: 79.4µM*; HEK293 viab: 2.4%; IP6K1 inh: -2.4

What do the screens show for `Cc1ccc2oc([C@H]3CCN(Cc4c[nH]c5ccccc45)C3)nc2c1`?
SNCA expr inhib: 5.1%[87.6 µM]; KDM5B inhibitor: 12.6µM*; HEK293 viab: inconclusive; IP6K1 inh: 5.4

Results for CCN(Cc1nccn1C)C(=O)c1cc(-c2cnc(N)nc2)nc2c(C)cccc12 ?
SNCA expr inhib: 3.0%; KDM5B inhibitor: 28.2µM*; HEK293 viab: 3.9%; IP6K1 inh: 7.7

How did Cc1sc2ccn(C)c(=O)c2c1C(=O)NCc1ccc(OC(C)C)cc1 do in these assays?
SNCA expr inhib: -25.2%; KDM5B inhibitor: inconclusive; HEK293 viab: 2.2%; IP6K1 inh: 7.7

What do the screens show for `CCCNc1cc(N2CCC(CCC(=O)NCc3ccccc3)CC2)ncn1`?
SNCA expr inhib: 2.51µM*; KDM5B inhibitor: inactive; HEK293 viab: 12.2%; IP6K1 inh: 16.6

How did Cc1cc(CNC(=O)CC2C=CS(=O)(=O)C2)c2[nH]c(-c3ccccc3)c(C)c2c1 (stereo not drawn) do in these assays?
SNCA expr inhib: 79.8%; KDM5B inhibitor: 28.2µM*; HEK293 viab: 3.0%; IP6K1 inh: 10.3

How did O=C(CCC(=O)c1ccc2ccccc2c1)NC1CCCCCC1 do in these assays?
KDM5B inhibitor: inactive

Results for CCN(CC)c1cc(CCC(=O)NCCN(C)C2CCCCC2)ccn1 ?
SNCA expr inhib: inconclusive; KDM5B inhibitor: 28.2µM*; HEK293 viab: -26.4%; IP6K1 inh: -7.4

How did COc1ccc(-c2noc(-c3ccc(N4C[C@H]5CC[C@H]4C5)nc3)n2)cc1 do in these assays?
SNCA expr inhib: 31.8%; KDM5B inhibitor: 31.6µM*; HEK293 viab: -1.9%; IP6K1 inh: 4.5

Results for Cc1noc(C)c1-c1cc(-c2cccc3cc[nH]c23)cn2cncc12 ?
SNCA expr inhib: 3.7%[87.6 µM]; KDM5B inhibitor: inconclusive; HEK293 viab: inconclusive; IP6K1 inh: -15.0

Results for CC1(C(=O)NCC2CC2)CCCc2cnc(NCc3ccccc3)nc21 (stereo not drawn) ?
SNCA expr inhib: inconclusive; KDM5B inhibitor: 35.5µM*; HEK293 viab: 0.9%[87.6 µM]; IP6K1 inh: 0.1

What do the screens show for `CCOc1ccc(-c2ccnc(N3CCOC(CN)C3)n2)cc1C(=O)O` (stereo not drawn)?
SNCA expr inhib: -14.1%; KDM5B inhibitor: 28.2µM*; HEK293 viab: 4.2%; IP6K1 inh: -4.4

What do the screens show for `Cc1ccc(-c2cc3c(=O)n(CCNC(=O)c4cccc5[nH]ccc45)ccn3n2)cc1C`?
SNCA expr inhib: -15.7%; KDM5B inhibitor: 28.2µM*; HEK293 viab: inconclusive; IP6K1 inh: -4.2

What do the screens show for `O=C(Cc1cccc(Cl)c1)N1CCNc2cnc(Nc3cccc(C(F)(F)F)c3)nc2C1`?
SNCA expr inhib: inconclusive; KDM5B inhibitor: inconclusive; HEK293 viab: -19.5%; IP6K1 inh: -14.3

How did COc1nccnc1NC1CCN(C(=O)NC2CCCCC2)CC1 do in these assays?
SNCA expr inhib: 17.5%; KDM5B inhibitor: 31.6µM*; HEK293 viab: -7.4%; IP6K1 inh: -1.4

How did O=C(O)c1ccccc1-n1cccc1 do in these assays?
KDM5B inhibitor: inactive

How did N#Cc1cccc(-c2ccnc(N[C@H]3CO[C@H]4[C@@H]3OC[C@@H]4NC(=O)c3cccs3)n2)c1 do in these assays?
SNCA expr inhib: -7.3%[87.6 µM]; KDM5B inhibitor: 31.6µM*; HEK293 viab: -0.7%[87.6 µM]; IP6K1 inh: 3.2

What do the screens show for `CN1CC2(CCCN(CC3CC3)C2)c2cc(C(=O)N3CC(O)C3)ccc21` (stereo not drawn)?
SNCA expr inhib: 4.5%[87.6 µM]; KDM5B inhibitor: inconclusive; HEK293 viab: 13.3%[87.6 µM]; IP6K1 inh: 24.0

What do the screens show for `Cc1cn2nc(C(=O)NCc3ccccc3C)cc2c(N(C)Cc2ccccc2)n1`?
SNCA expr inhib: inconclusive; KDM5B inhibitor: 14.1µM*; HEK293 viab: 2.0%; IP6K1 inh: 15.3

Results for Cc1nn(CC(=O)N2CCCCCC2)c(=O)c2nc(-c3ccccc3)sc12 ?
SNCA expr inhib: 10.3%; KDM5B inhibitor: 31.6µM*; HEK293 viab: -5.3%; IP6K1 inh: 1.5

Results for CN1CCN(C(=O)N2Cc3ccccc3OC3(CCN(C(=O)N(C)C)CC3)C2)CC1 ?
SNCA expr inhib: -15.6%; KDM5B inhibitor: inactive; HEK293 viab: 1.4%; IP6K1 inh: 17.4

What do the screens show for `CCOC(=O)c1ccc(Oc2coc3cc(OC(=O)c4cccs4)ccc3c2=O)cc1`?
KDM5B inhibitor: inactive

What do the screens show for `CC(C)Cn1c(/C=C/c2ccc(F)cc2)nc2ccccc21`?
SNCA expr inhib: -19.6%; KDM5B inhibitor: inconclusive; HEK293 viab: -19.7%; IP6K1 inh: 3.5

What do the screens show for `Nc1ccc(C(=O)OC2CCCC2)cc1`?
KDM5B inhibitor: inactive

How did COc1cccc(-c2nc(N3CCOCC3)cc3c2CN(CC2CC2)C3=O)c1OC do in these assays?
SNCA expr inhib: -11.5%[87.6 µM]; KDM5B inhibitor: 35.5µM*; HEK293 viab: -0.8%[87.6 µM]; IP6K1 inh: 0.4

How did O=C(c1ccc2cccnc2c1O)N1CCCC(CCc2ccccc2F)C1 (stereo not drawn) do in these assays?
SNCA expr inhib: inconclusive; KDM5B inhibitor: 11.2µM*; HEK293 viab: -18.9%; IP6K1 inh: -9.3

Results for Cc1ccc(-c2cc3c(=O)n(CCNC(=O)Cc4cccc(F)c4)ccn3n2)cc1C ?
SNCA expr inhib: 21.3%; KDM5B inhibitor: inconclusive; HEK293 viab: -5.5%; IP6K1 inh: -2.4

Results for CCOc1ccc(/C=C/c2nc3ccccc3n2S(=O)(=O)c2cccc(Cl)c2)cc1 ?
SNCA expr inhib: -94.2%; KDM5B inhibitor: inactive; HEK293 viab: -10.3%; IP6K1 inh: -31.1*

How did Cc1ccc2nc(CN3CCCC(CO)(CC4CC4)C3)cn2c1 (stereo not drawn) do in these assays?
SNCA expr inhib: 96.0%; KDM5B inhibitor: 22.4µM*; HEK293 viab: -1.9%; IP6K1 inh: 5.1

What do the screens show for `O=C(NCc1ccccn1)c1ccc(F)cc1`?
KDM5B inhibitor: inactive
